Measurements taken from PubChem BioAssay (NCI).
This is part of a sample that, as a whole, favours compounds with a hit. Of some 83,000 tested, about 20% had one in any assay.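 Step 1: grow cells in 96-well plates. Step 2: add test compound at a single concentration. Step 3: incubate 48 h. Step 4: record percent growth.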 Values without a mark were called inactive. Calls of active or inactive are those of the source. Rule for the calls: active = growth percent below 10; inactive = the rest.

These compounds were tested on MDA-MB-468 breast (assay: NCI-60 one-dose screen, 48 h (100 = growth as untreated, 0 = no growth, -100 = all killed)). Conditions: 10 µM unless noted.
For `CCN(CC)CCNC(=O)c1c(C)[nH]c(/C=C2\C(=O)Nc3ccc(F)cc32)c1C`, the growth was -56.4% (active).
`O=C1[C@H]2Cc3c([nH]c4ccccc34)[C@@H](c3ccc(Br)cc3)N2C(=O)CN1C1CCN(CC2CCCCC2)CC1` was tested, and the growth was -84.6% (active).
In the case of `Cc1ccc(-c2c(Br)c(OC(=O)CO[C@@H]3C[C@H](C)CC[C@H]3C(C)C)c(-c3ccc(C)cc3C)c(Br)c2OC(=O)CO[C@H]2C[C@@H](C)CC[C@@H]2C(C)C)c(C)c1`, the growth is reported as 34.5%.
`C#C[C@H]1CCCCCC1O` (stereo not given in full) gave a growth of 99.3%.
`O=c1nc(NO)[nH]c(=O)n1Cc1ccccc1` was tested, and the growth was 107%.
For `Cc1ccc(-c2cc3nc(C(Cl)Cl)nc(-c4cccnc4)n3n2)cc1`, the growth was -61.5% (active).
`O=C(O)c1cn(-c2ccccc2)nc1-c1ccc(O)cc1` gave a growth of 98.3%.
For `CCC(C)(C)c1ccc(OCCCCCCN2CCN(c3ccc(C)c(Cl)c3)CC2)cc1`, the growth was 47.1%.
`CCOC(=O)c1ccc(NC(=O)CSC(N)=O)cc1` showed a growth of 108%.
In the case of `COc1ccc2[nH]c(=O)c(/C=C/C(=O)/C=C/c3ccc(O)c(OC)c3)cc2c1`, the growth is reported as -32.1% (active).
`O=c1cc(-c2ccccc2)nc2sc(-c3c[nH]c4ccc(Br)cc34)nn12` was tested, and the growth was 87.2%.
Work on `CCCCN(CCCC)CCC(C)(O)c1cc2ccccc2c2ccccc12` (stereo not given) yielded a growth of 107%.
For `C[C@@H](NC(=O)[C@@H](CC(=O)N1CCC(N2CCCCC2)CC1)N1C(=O)[C@@H](N2C(=O)OC[C@@H]2c2ccccc2)[C@H]1/C=C/c1cccc(Cl)c1)c1ccccc1`, the growth was 1.45% (active).
Work on `COc1ccc2c(c1)C(=O)c1c-2c(OCCCN(C)C)nc2cc(Br)ccc12` yielded a growth of 67.5%.
`CCN(CC)CCNC(=O)c1cn2ncnc(Oc3ccc(NC(=O)Nc4ccc(Cl)c(C(F)(F)F)c4)cc3)c2c1C` was tested, and the growth was -80.7% (active).
Compound `COc1cc(/C=C/c2cn[nH]c2-c2ccc(C)cc2)cc(OC)c1OC` has a growth of 12.9%.
For `CCC1=C(c2ccc(OC)cc2)C(C)(C)Oc2c1ccc(O)c2CN1CCCC1`, the growth was -45.1% (active).
With `Nc1nc2ccccc2c2c(=O)c3cc(Cl)ccc3sc12` the growth was 21.3%.
With `CCSc1nc(-c2ccco2)n2nc(-c3ccco3)cc2n1` the growth was -67.7% (active).
For `CCN1CCN(c2nc(C)cc(N(CCNc3ccnc4cc(Cl)ccc34)Cc3ccc4c(c3)OCO4)n2)CC1`, the growth was -65.3% (active).
Compound `CCCCCCCCCCCCCCCCCCNC(=O)[C@H]1CSC(c2cccs2)N1` (stereo not given in full) has a growth of 60.8%.
For `COc1cccc(-c2cc(-c3cccs3)c(C#N)c(=O)[nH]2)c1`, the growth was 107%.
In the case of `COc1cc(OC)c(NC(=O)n2ncc3cc(Nc4ncnc5ccccc45)ccc32)cc1Cl`, the growth is reported as -5.26% (active).
For `CNC(=O)c1cc(-n2ccc3cc(NC(=O)Nc4ccc(N5CCN(C)CC5)c(C(F)(F)F)c4)ccc32)ccn1`, the growth was 59.7%.
With `Cc1[nH]cnc1/C=C1\SC(N2CCCCC2)=NC1=O` the growth was 101%.
With `CC(=O)c1cc2c(o1)C(=O)c1ccccc1C2=O` the growth was -40% (active).
Compound `O=C1/C(=C/c2cccc(O)c2)COc2ccc(O)cc21` has a growth of 52.8%.
Work on `O=C1Nc2ccccc2[C@]12CC(c1ccccc1)=NN2` yielded a growth of 56.5%.
`CC1=NC2=Nn3c(c4cnn(-c5ccccc5)c4n/c3=N\N)NN2C(c2ccccc2)=C1` showed a growth of 73.9%.
`COc1ccc(Nc2nn3c(SCC(=O)c4ccc(C)cc4)nnc3s2)cc1` was tested, and the growth was 87.1%.
With `CCCCn1c(=O)c(-c2cc(-c3ccc(Cl)cc3)nc(-c3ccc(Cl)cc3)c2)cc2cc(Cl)ccc21` the growth was 108%.
`CNC(=O)c1cc(Oc2ccc(NC(=O)c3nc(S(C)(=O)=O)n(C)c3-c3ccc(F)cc3)cc2)ccn1` gave a growth of 79.1%.
With `CC(NC(=O)c1ccccc1)C(=O)Nc1ccccc1` (stereo not given) the growth was 109%.
`CC(C)(C)OC(=O)NCc1ccc(CNc2c([N+](=O)[O-])cnc3ccccc23)cc1` was tested, and the growth was 22.2%.
For `C=CC1CN2CCC1CC2C(O)c1ccnc2ccc(OC)cc12` (stereo not given), the growth was 102%.
With `COc1ccc(-c2oc3cc(O)c(OC)c(O)c3c(=O)c2OC)cc1O` the growth was -26.6% (active).
For `O=C1N(c2ccccc2)C(=S)N[C@]12[C@H](c1ccccc1)C1CCCN1[C@]21C(=O)NC2C=CC(Cl)=C[C@H]21` (stereo not given in full), the growth was 99.7%.
Work on `COc1cc2c(Nc3ccc(-c4ccc(N)cc4)cc3)ncnc2c(OC)c1OC` yielded a growth of 71.9%.
`COc1cc(OCc2cccc(-c3ccc(C(O)c4nccs4)cc3)c2C)cc(OC)c1C=O` (stereo not given) was tested, and the growth was -36.5% (active).
Compound `CCCCNc1ccc(-c2ccc(NCCCC)cc2)cc1` has a growth of 29.9%.
